Experimental data as given in PubChem BioAssay (EPA / NIEHS).
Inconclusive results are not listed. Calls of active or inactive are those of the source. How the source made its calls, unless noted: active means hit-call score of the fitted dose curve at least 0.9, where 1 is the maximum; inactive means score below 0.9.

Columns and labels:
[1] = target: Retinoic acid receptor RXR-alpha (Homo sapiens) (UniProt P19793); test: ATG_RXRa_TRANS: Attagene TRANS-FACTORIAL HepG2 Assay for human Retinoid X Receptor alpha (RXRa) (AID 2283012; active means hit-call score of the fitted dose curve at least 0.9, where 1 is the maximum)
Retinoic acid receptor RXR-alpha (Homo sapiens), sequence (P19793 whole entry, looked up, the tested form may be a part): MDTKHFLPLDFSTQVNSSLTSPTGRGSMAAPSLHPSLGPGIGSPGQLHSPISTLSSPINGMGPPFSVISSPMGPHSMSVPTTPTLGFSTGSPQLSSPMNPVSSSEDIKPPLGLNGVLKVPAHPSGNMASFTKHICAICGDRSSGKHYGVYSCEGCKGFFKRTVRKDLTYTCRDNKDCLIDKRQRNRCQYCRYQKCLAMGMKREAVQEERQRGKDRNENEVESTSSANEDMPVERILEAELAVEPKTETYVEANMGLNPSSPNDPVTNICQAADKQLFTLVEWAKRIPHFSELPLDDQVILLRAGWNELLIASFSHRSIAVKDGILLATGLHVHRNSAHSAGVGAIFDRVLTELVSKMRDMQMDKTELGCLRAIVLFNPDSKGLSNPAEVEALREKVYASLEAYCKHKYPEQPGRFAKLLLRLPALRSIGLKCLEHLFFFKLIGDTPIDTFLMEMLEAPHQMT
Method in brief: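 Chimeric NR-GAL4 trans-activation in HepG2, 24 h treatment; reporter transcripts quantified by fluorescence on capillary electrophoresis, analysed for upward change from DMSO.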

[2] = target: human Thyroid Receptor alpha (THRa1), THRA (gene 7067) (UniProt P10827); test: ATG_THRa1_TRANS: Attagene TRANS-FACTORIAL HepG2 Assay for human Thyroid Receptor alpha (THRa1) (AID 2283014; active means hit-call score of the fitted dose curve at least 0.9, where 1 is the maximum)
human Thyroid Receptor alpha (THRa1), THRA (gene 7067), sequence (P10827 whole entry, looked up, the tested form may be a part): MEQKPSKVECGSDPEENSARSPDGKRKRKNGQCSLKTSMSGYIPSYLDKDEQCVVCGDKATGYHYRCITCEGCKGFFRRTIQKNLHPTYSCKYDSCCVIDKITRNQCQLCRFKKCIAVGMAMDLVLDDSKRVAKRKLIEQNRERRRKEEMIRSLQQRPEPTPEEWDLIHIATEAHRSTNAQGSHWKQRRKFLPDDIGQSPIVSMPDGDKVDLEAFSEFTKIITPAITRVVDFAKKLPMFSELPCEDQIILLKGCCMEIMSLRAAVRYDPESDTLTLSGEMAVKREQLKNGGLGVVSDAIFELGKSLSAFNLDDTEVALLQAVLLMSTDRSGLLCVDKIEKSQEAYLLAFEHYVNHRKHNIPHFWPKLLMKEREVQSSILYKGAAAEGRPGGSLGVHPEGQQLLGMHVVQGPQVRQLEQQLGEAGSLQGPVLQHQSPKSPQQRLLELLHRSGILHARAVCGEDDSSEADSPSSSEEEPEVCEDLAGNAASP
Method in brief: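 Transient HepG2 transfection, NR-Gal4 chimera driving GAL4-UAS reporters; 24 h compound exposure; total RNA, oligo(dT) RT, PCR, fluorescent primer extension, capillary electrophoresis. Upward direction vs DMSO control.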

[3] = read-out: E-selectin (Homo sapiens) (UniProt P16581); test: BSK_3C_Eselectin: BioMAP Diversity Plus: 3C Assay for Eselectin Biomarker Activity (AID 2283015); conditions: primary human endothelial cells (HUVEC); actives raise or lower the signal
Method in brief: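 HUVEC, 3C stimulation; compound exposure 24 h; E-selectin by ELISA; gain- or loss-of-signal fitted bidirectionally vs DMSO baseline.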

[4] = read-out: Interleukin-1 alpha (IL1a), IL1A (gene 3552); test: BSK_BE3C_IL1a: BioMAP Diversity Plus: BE3C Assay for Interleukin-1 alpha (IL1a) Biomarker Activity (AID 2283016); conditions: primary human bronchial epithelial cells; actives raise or lower the signal
Method in brief: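 Measured in human lung primary bronchial epithelial cells: IL-1a by ELISA at 24 h after dosing, with bidirectional fitting against DMSO.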

[5] = read-out: Monocyte Chemoattractant Protein-1 (MCP1), CCL2 (gene 6347); test: BSK_4H_MCP1: BioMAP Diversity Plus: 4H Assay for Monocyte Chemoattractant Protein-1 (MCP1) Biomarker Activity (AID 2283018); conditions: primary human endothelial cells (HUVEC); actives raise or lower the signal
Method in brief: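 Primary human umbilical vein endothelium is exposed to chemical for 24 h before MCP-1 is assayed by ELISA. Concentration-response fitted bidirectionally relative to DMSO.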

[6] = read-out: Human Leukocyte Antigen - DR isotype (HLADR), HLA-DRA (gene 3122); test: BSK_3C_HLADR: BioMAP Diversity Plus: 3C Assay for Human Leukocyte Antigen - DR isotype (HLADR) Biomarker Activity (AID 2283019); conditions: primary human endothelial cells (HUVEC); actives raise or lower the signal
Method in brief: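 HUVEC, 3C stimulation, 24 h post-dose; HLA-DR by ELISA; bidirectional curve fit vs DMSO baseline; gain or loss of signal scored.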

[7] = read-out: Interleukin-8 (IL8), CXCL8 (gene 3576); test: BSK_3C_IL8: BioMAP Diversity Plus: 3C Assay for Interleukin-8 (IL8) Biomarker Activity (AID 2283020); conditions: primary human endothelial cells (HUVEC); actives raise or lower the signal
Method in brief: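 Using DMSO-treated wells as the baseline, bidirectional curve fitting was applied to ELISA-measured IL-8 from human umbilical vein endothelial cultures sampled 24 h after compound addition.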

[8] = read-out: Monokine induced gamma interferon (MIG), CXCL9 (gene 4283); test: BSK_3C_MIG: BioMAP Diversity Plus: 3C Assay for Monokine induced gamma interferon (MIG) Biomarker Activity (AID 2283021); conditions: primary human endothelial cells (HUVEC); actives raise or lower the signal
Method in brief: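 ELISA-measured MIG in dosed HUVEC 3C cultures at 24 h, analysed by bidirectional fitting with DMSO defining baseline activity.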

[9] = target: human Vitamin D Receptor (VDR), VDR (gene 7421) (UniProt P11473); test: ATG_VDR_TRANS: Attagene TRANS-FACTORIAL HepG2 Assay for human Vitamin D Receptor (VDR) (AID 2283022; active means hit-call score of the fitted dose curve at least 0.9, where 1 is the maximum)
human Vitamin D Receptor (VDR), VDR (gene 7421), sequence (P11473 whole entry, looked up, the tested form may be a part): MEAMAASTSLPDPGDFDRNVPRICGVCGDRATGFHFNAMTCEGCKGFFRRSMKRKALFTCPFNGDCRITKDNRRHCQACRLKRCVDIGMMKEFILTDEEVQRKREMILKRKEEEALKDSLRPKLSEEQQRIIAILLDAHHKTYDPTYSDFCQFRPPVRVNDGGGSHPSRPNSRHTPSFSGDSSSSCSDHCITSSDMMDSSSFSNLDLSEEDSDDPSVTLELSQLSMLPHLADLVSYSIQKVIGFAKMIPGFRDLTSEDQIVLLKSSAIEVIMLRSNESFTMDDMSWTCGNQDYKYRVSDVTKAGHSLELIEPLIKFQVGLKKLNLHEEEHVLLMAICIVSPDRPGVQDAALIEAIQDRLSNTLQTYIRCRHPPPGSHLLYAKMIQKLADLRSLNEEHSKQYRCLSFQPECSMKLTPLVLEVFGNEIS
Method in brief: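 RT-PCR/capillary electrophoresis read-out of reporter mRNA induction in transiently transfected HepG2; 24 h dosing; chimeric NR-Gal4 (TRANS format); gain-of-signal fit against DMSO baseline.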

[10] = BSK_3C_SRB: Viability Assessment in the BioMAP Diversity Plus: 3C Assay (AID 2283023); conditions: primary human endothelial cells (HUVEC);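 further: cells read 24 h after compound dosing; fitted both ways against DMSO so a hit may be signal rise or drop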
Method in brief: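 HUVEC, 24 h post-dose; 10% TCA fix, 0.1% SRB stain, A560 nm. Bidirectional curve fit vs DMSO negative control.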

[11] = BSK_3C_Vis: BioMAP Diversity Plus: 3C Assay for Morphology Visualization (AID 2283025); conditions: primary human endothelial cells (HUVEC);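 further: fitted both ways so gain or loss versus DMSO counts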;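 on AC50: light microscopy image of cell morphology used as background control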
Method in brief: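 Light-microscopy morphology readout, 24 h exposure, human primary umbilical vein endothelium; analysed relative to DMSO with bidirectional fitting.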

[12] = read-out: Pselectin, SELP (gene 6403); test: BSK_4H_Pselectin: BioMAP Diversity Plus: 4H Assay for Pselectin Biomarker Activity (AID 2283026); conditions: primary human endothelial cells (HUVEC); actives raise or lower the signal
Method in brief: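 Bidirectional fits against DMSO gave the endpoint. Cells: primary human umbilical vein endothelium, chemical-treated for 24 h before ELISA detection of P-selectin.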

[13] = BSK_4H_SRB: Viability Assessment in the BioMAP Diversity Plus: 4H Assay (AID 2283027); conditions: primary human endothelial cells (HUVEC);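 further: cells exposed to compound for 24 h before staining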
Method in brief: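 Cytotoxicity readout: sulforhodamine B (0.1%) staining of total protein after 10% TCA fixation, measured at 560 nm in human umbilical vein endothelium at 24 h. DMSO set the baseline; fitting was bidirectional.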

[14] = BSK_BE3C_SRB: Viability Assessment in the BioMAP Diversity Plus: BE3C Assay (AID 2283028); conditions: primary human bronchial epithelial cells;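 on AC50: fitted both ways so AC50 may mark signal gain or loss versus DMSO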
Method in brief: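 Primary human bronchial epithelium; chemical dosing, 24 h; 10% TCA fix, 0.1% SRB stain, A560; bidirectional fit vs DMSO baseline.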

[15] = read-out: Thrombomodulin, THBD (gene 7056); test: BSK_3C_Thrombomodulin: BioMAP Diversity Plus: 3C Assay for Thrombomodulin Biomarker Activity (AID 2283029); conditions: primary human endothelial cells (HUVEC); actives raise or lower the signal
Method in brief: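 In a multiplexed primary-cell system, human umbilical vein endothelium received chemical and was assayed 24 h later for thrombomodulin by ELISA. Parallel cultures were SRB-stained (0.1% SRB after 10% TCA fixation, read at 560 nm) to flag cytotoxicity.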

[16] = read-out: Monocyte Chemoattractant Protein-1 (MCP1), CCL2 (gene 6347); test: BSK_3C_MCP1: BioMAP Diversity Plus: 3C Assay for Monocyte Chemoattractant Protein-1 (MCP1) Biomarker Activity (AID 2283017); conditions: primary human endothelial cells (HUVEC); actives raise or lower the signal
Method in brief: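 HUVEC, 3C system; 24 h chemical exposure; MCP-1 by ELISA; bidirectional curve fit vs DMSO baseline.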

[17] = target: human Retinoid X Receptor beta (RXRb), RXRB (gene 6257) (UniProt P28702); test: ATG_RXRb_TRANS: Attagene TRANS-FACTORIAL HepG2 Assay for human Retinoid X Receptor beta (RXRb) (AID 2283013; active means hit-call score of the fitted dose curve at least 0.9, where 1 is the maximum)
human Retinoid X Receptor beta (RXRb), RXRB (gene 6257), sequence (P28702 whole entry, looked up, the tested form may be a part): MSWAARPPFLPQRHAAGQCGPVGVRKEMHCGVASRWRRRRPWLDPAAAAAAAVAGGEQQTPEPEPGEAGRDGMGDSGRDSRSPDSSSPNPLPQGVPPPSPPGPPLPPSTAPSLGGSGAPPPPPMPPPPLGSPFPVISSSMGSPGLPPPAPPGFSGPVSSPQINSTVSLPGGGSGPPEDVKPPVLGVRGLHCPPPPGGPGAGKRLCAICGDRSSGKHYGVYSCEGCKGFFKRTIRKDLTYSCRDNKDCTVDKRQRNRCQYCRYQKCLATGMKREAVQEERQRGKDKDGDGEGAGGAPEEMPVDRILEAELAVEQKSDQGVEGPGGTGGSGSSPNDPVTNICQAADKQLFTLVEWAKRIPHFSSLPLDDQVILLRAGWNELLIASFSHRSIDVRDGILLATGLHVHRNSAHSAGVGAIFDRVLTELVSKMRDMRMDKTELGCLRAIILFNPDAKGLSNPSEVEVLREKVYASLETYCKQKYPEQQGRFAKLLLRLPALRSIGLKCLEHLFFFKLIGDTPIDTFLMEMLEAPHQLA
Method in brief: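 After a 24 h incubation with test chemical, transfected HepG2 cells carrying NR-Gal4 fusions and GAL4-UAS reporter transcription units yield RNA whose reporter cDNA is FAM-labelled, HpaI-cut and sized by capillary electrophoresis; increases over DMSO are scored.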

[18] = read-out: Matrix Metallopeptidase 1 (MMP1), MMP1 (gene 4312); test: BSK_BE3C_MMP1: BioMAP Diversity Plus: BE3C Assay for Matrix Metallopeptidase 1 (MMP1) Biomarker Activity (AID 2283024); conditions: primary human bronchial epithelial cells; actives raise or lower the signal
Method in brief: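 In this multiplexed primary-cell system, human bronchial epithelium received chemicals for 24 h before an ELISA for MMP1. Values reflect bidirectional fits normalised to the DMSO baseline.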

[19] = target: human RAR-related Orphan Receptor gamma (RORg), RORC (gene 6097) (UniProt P51449); test: ATG_RORg_TRANS: Attagene TRANS-FACTORIAL HepG2 Assay for human RAR-related Orphan Receptor gamma (RORg) (AID 2283011; active means hit-call score of the fitted dose curve at least 0.9, where 1 is the maximum)
human RAR-related Orphan Receptor gamma (RORg), RORC (gene 6097), sequence (P51449 whole entry, looked up, the tested form may be a part): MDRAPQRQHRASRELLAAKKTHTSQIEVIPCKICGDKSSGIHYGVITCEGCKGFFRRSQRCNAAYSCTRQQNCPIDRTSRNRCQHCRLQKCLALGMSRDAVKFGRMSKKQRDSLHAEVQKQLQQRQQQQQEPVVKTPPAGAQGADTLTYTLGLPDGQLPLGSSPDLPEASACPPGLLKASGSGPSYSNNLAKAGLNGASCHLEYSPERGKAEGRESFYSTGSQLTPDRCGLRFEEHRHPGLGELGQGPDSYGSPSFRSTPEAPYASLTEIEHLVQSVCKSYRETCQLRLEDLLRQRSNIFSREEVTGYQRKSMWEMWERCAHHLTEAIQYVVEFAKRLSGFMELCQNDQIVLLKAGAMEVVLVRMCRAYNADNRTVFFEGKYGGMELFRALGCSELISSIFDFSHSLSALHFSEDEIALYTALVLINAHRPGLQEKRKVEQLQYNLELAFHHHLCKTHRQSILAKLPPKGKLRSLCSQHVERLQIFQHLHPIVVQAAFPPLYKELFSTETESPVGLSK
Method in brief: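 Transient MRTU transfection of HepG2 (TRANS format, exogenous NR-Gal4 chimera). 24 h dosing. Total RNA → oligo(dT) RT → PCR → 6-FAM labelling → HpaI cut → CE. Gain vs DMSO.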

Measured: AC50

E-selectin (Homo sapiens), sequence (P16581 whole entry, looked up): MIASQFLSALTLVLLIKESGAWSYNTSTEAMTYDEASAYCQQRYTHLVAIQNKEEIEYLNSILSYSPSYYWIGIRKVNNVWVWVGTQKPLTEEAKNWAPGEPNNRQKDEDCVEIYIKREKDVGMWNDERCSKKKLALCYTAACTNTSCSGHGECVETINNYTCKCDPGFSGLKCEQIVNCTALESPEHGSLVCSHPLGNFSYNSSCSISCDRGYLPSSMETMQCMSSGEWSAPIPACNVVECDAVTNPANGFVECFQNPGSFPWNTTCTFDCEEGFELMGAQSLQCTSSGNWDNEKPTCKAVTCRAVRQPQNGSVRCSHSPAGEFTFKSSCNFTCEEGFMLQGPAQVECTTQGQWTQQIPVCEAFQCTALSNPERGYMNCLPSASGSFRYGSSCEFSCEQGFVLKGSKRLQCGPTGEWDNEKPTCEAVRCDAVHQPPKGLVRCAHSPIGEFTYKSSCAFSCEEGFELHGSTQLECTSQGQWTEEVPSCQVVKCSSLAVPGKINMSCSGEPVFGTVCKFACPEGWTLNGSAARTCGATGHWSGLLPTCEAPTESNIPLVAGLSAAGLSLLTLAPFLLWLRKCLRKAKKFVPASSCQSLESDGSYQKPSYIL

Clc1ccccc1-c1nnc(-c2ccccc2Cl)nn1
active: [5] 20 µM
inactive: [1] | [2] | [3] | [4] | [6] | [7] | [8] | [9] | [10] | [11] | [12] | [13] | [14] | [15]

COC(=O)c1ccccc1S(=O)(=O)NC(=O)N(C)c1nc(C)nc(OC)n1
active: [12] 12.9 µM
inactive: [1] | [2] | [3] | [4] | [16] | [5] | [6] | [7] | [8] | [10] | [11] | [13] | [14] | [15]

CCOc1nc(NC)nc(NC(=O)NS(=O)(=O)c2ccccc2C(=O)OC)n1
inactive: [1] | [17] | [3] | [4] | [5] | [6] | [7] | [8] | [10] | [18] | [11] | [12] | [13] | [14] | [15]

COP(=O)(OC)OC=C(Cl)Cl
inactive: [4] | [5] | [7] | [8] | [10] | [13] | [14] | [15]
active: [6] 20 µM | [11] 9.8 µM | [12] 16.8 µM

N#CN
inactive: [19] | [3] | [4] | [5] | [6] | [7] | [8] | [10] | [18] | [11] | [12] | [13] | [14] | [15]

CCOCN(C(=O)CCl)c1c(C)cccc1CC
inactive: [2] | [4] | [7] | [8] | [9] | [13] | [15]
active: [3] 15.7 µM | [5] 20 µM | [6] 20 µM | [10] 18.2 µM | [11] 39 µM | [12] 11.4 µM | [14] 20 µM

CCN(CC)C(=O)SCc1ccc(Cl)cc1
active: [16] 3.72 µM
inactive: [19] | [1] | [3] | [4] | [5] | [6] | [8] | [9] | [10] | [11] | [12] | [13] | [14] | [15]
